In PubChem BioAssay AID624261 (National Center for Advancing Translational Sciences (NCATS), 2012) one finds Potency data, which are given here for one compound.

The other results are listed elsewhere or left out. Calls of active or inactive are those of the source. Calls come from the whole dose curve.

Chain of Glutaminase kidney isoform, mitochondrial (Homo sapiens) (O94925 whole entry, looked up, canonical isoform): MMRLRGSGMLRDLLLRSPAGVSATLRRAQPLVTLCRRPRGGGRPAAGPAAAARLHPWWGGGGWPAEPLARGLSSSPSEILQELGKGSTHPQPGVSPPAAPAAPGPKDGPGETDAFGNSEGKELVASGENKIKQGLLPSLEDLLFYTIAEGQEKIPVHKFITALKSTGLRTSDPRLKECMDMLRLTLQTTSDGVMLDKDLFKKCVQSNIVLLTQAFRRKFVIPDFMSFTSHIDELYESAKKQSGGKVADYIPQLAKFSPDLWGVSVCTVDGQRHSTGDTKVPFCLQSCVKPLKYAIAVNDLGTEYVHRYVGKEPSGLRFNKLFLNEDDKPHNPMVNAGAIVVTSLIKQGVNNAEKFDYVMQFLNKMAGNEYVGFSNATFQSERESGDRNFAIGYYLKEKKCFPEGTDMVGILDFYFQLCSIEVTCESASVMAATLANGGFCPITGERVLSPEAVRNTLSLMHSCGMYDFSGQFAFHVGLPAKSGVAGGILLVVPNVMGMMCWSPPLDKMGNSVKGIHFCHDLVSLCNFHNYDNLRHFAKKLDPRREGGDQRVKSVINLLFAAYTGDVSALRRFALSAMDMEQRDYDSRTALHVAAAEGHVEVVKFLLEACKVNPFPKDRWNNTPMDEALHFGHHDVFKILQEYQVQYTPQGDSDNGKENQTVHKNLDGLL

In this experiment the target is Glutaminase kidney isoform, mitochondrial (Homo sapiens) (UniProt O94925). The experiment is described as follows: qHTS for Inhibitors of Glutaminase (GLS): Hit Confirmation. The conditions noted are these: biochemical glutaminase enzyme inhibition assay. The text has this:
Glutaminase (GLS) catalyzes the hydrolysis of glutamine into glutamate and ammonia. It plays a critical role in glutaminolysis, which is an important energy source for proliferating cells. It was shown that c-Myc, an oncogenic transcription factor known to regulate microRNAs and to stimulate cell proliferation, increases glutamine metabolism by stimulating the expression of GLS via direct suppression of miR23a and miR23b.
GLS is also thought to play a pathogenic role on HAD using a human HIV-1 infected macrophage system. […] GLS inhibition limits glutamate release and provides neuroprotection against HIV-1 infected macrophages.
The overall goal of this project is to identify small molecule inhibitors of GLS through quantitative high throughput screening (qHTS) of the MLSMR. A validated potent and selective inhibitor can be used as a tool molecule to further study the pharmacology of its target as well as explore its potential therapeutic application in cancer and inflammatory neurological disorders, such as HIV1-associated dementia (HAD) and multiple sclerosis. This is the hit confirmation in the primary assay data. […]
Three 3 uL of hKGA is dispensed into black well 1536-well plates in 45 mM KH2PO4 (pH 8.2), 0.02% Tween-20. […] Plate is centrifuged for 25 sec before an initial fluorescence read is obtained on the ViewLux, after 30 min of RT incubation, the final read is taken on the ViewLux.
`COc1cc(OC)c(S(=O)(=O)Nc2ccccc2C(=O)O)cc1S(=O)(=O)Nc1ccccc1C(=O)O`: the Potency is 5.8 µM (active).
